The campaign covered roughly 340,000 compounds. About 2,100 (0.62%) were called active.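 The calls were made as follows: active = first-screen hits whose inhibition reached a set limit at any dose in the follow-up dose series; inconclusive = inhibition above the set first-screen limit but never retested; inactive = the rest.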 The list is a sample of the results. Entries with a potency or affinity are not part of this list.
target: Rac GTPase-activating protein 1 (Homo sapiens) (UniProt Q9H0H5); assay: MgcRacGAP GTPase-activating activity inhibitors, confirmation, biochemical, ADP Hunter fluorescence, primary and confirmatory (AID 624330); settings: MgcRacGAP-stimulated Rac1 GTP hydrolysis, at 30 µM, hits give high values, GST-tagged Rac1 F28L mutant substrate;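 also: fluorescence reports GDP produced by GAP-driven GTP hydrolysis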
Sequence (Q9H0H5 whole entry, looked up): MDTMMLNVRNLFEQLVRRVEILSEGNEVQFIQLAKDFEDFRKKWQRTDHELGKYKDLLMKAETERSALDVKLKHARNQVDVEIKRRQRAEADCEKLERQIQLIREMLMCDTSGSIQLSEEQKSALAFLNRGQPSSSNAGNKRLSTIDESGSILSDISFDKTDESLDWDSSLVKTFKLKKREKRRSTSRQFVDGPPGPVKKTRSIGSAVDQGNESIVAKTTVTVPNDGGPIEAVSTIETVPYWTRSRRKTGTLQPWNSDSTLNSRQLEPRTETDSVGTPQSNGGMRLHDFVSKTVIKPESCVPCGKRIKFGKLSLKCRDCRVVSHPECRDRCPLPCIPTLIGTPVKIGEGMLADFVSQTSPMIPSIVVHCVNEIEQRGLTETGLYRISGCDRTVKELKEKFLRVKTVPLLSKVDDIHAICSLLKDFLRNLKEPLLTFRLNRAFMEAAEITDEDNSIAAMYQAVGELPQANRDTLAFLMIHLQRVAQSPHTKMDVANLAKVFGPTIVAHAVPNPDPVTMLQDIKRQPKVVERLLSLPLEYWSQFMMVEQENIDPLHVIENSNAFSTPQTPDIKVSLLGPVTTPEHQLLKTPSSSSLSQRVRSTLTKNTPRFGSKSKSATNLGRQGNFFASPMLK

inhibition, inactive:
CCC(C(=O)Nc1cc(C)nn1-c1nc(C)cc(C)n1)c1ccccc1 (centres undefined) 13.7%, COc1cccc(/C=C2/C(=O)NN(c3ccc(Br)cc3)C2=O)c1O 13.4%, O=C1NN(c2ccccc2)C(=O)C1=Cc1ccccc1 13.7%, O=C1NN(c2cccc(Br)c2)C(=O)/C1=C\c1ccc(O)cc1 14.5%, O=C1NN(c2ccccc2)C(=O)/C1=C\c1ccccc1 21.7%, CCC1CCCCN1C(=O)CCS(=O)(=O)c1ccc2c(c1)CCN2C(C)=O (centres undefined) 8.33%, CCOc1ccc(N(CC(=O)Nc2ccccc2OC)S(C)(=O)=O)cc1 9.6%, C/C(=N\NC(=O)OC(C)(C)C)c1ccccc1Br -4.8%, CCCc1cc(=O)[nH]c(SCC(=O)N2CCCCCC2)n1 2.49%, COc1ccc(N2CCN(C(=O)CCS(=O)(=O)c3cccc4nsnc34)CC2)cc1 28%, Cn1nnnc1SCC(=O)Nc1cc(S(=O)(=O)N2CCCC2)ccc1Cl 4.66%, CC(=C/c1ccccc1)/C=N/n1cnnc1 -1.27%, CC(/C=N/n1cnnc1)=C\c1ccccc1 3.71%, CC(=C/c1ccccc1)/C=N/n1c(C)n[nH]c1=S 15.2%, CC(/C=N/n1c(-c2ccccc2)n[nH]c1=S)=C\c1ccco1 24.1%, CC(=O)Nc1ccc(S(=O)(=O)NNC(=O)c2cccc([N+](=O)[O-])c2)cc1 5.98%, COc1ccccc1NC(=O)CCC(=O)c1ccc(-c2ccccc2)cc1 -5.2%, CCc1ccc(NC(=O)C(=O)NCCOc2ccccc2Cl)cc1 -2.71%, Cc1ccccc1C(=O)c1cccn1CC(=O)NC1CCCC(C)C1C (centres undefined) -36.1%, NC(=O)C1(N2CCCCC2)CCN(Cc2ccc(Br)cc2)CC1 -3.42%, Clc1cc(Br)ccc1OCCN1CCOCC1 24.7%, CC1CCN(CCOCCOc2ccc(Br)cc2Cl)CC1 5.16%, Cc1cc(Cl)c(OCCOCCN2CCC(C)CC2)c(Br)c1 21.9%, Cc1ccc(OCCOCCN2CCCC2)c(Br)c1 31.4%, CC1CCCN(CCOCCOc2ccc(Br)cc2Cl)C1 (centres undefined) 30.6%, Cc1cc(C)c(OCCOCCN2CCN(C)CC2)c(Cl)c1 22.7%, Cc1ccc(C(C)(C)C)c(OCCOCCN2CCCC2)c1 24.1%, CC(C)(C)c1ccccc1OCCOCCN1CCCCCC1 -5.46%, Cc1cccc(/C(N)=N/OC(=O)Cc2cccs2)c1 2.9%
